This note sets out measurements from PubChem BioAssay (EPA / NIEHS).

Molecules are shown by their SMILES. Values joined by “and” are separate entries in the source; they are usually repeats but may differ in a detail not shown here. Equal values may be shown once. Some structures have more than one record in an assay (separate samples or runs), and their calls can disagree. Active and inactive are the calls of the source. Rule for the calls: active = hit-call score of the fitted dose curve at least 0.9, where 1 is the maximum; inactive = score below 0.9.

Conditions in all cases: mRNA level, 48 h; actives raise or lower the signal
Read-out in assay [1]: adenosine kinase (ADK) gene, ADK (gene 132)
Briefly: LTEA_HepaRG_ADK: Life Technologies and Expression Analysis (LTEA) Assay for adenosine kinase (ADK) gene using HepaRG (AID 2283471). In short, it runs like this: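 Read-out is ADK transcript level measured by qRT-PCR and normalised to three housekeeping genes. Cells are human HepaRG, dosed for 48 h at up to 100 uM in 0.5% DMSO. Gain or loss of signal is fitted against DMSO controls.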

Read-out in assay [2]: Alpha-fetoprotein (AFP) gene, AFP (gene 174)
Briefly: LTEA_HepaRG_AFP: Life Technologies and Expression Analysis (LTEA) Assay for Alpha-fetoprotein (AFP) gene using HepaRG (AID 2283472). In short, it runs like this:
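AFP transcript measured by TaqMan qRT-PCR with three housekeeping genes for normalization, after 48 h chemical treatment of HepaRG cells (top 100 uM, half-log steps, 0.5% DMSO). Gain or loss fitted against vehicle.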

Read-out in another assay: BCL2L11 (gene 10018)
Briefly: LTEA_HepaRG_BCL2L11: Life Technologies and Expression Analysis (LTEA) Assay for Bcl-2 (BCL2L11) gene using HepaRG (AID 2283473). In short, it runs like this: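 Differentiated human HepaRG cells were exposed 48 h in serum-free induction medium to eight half-log concentrations up to 100 uM in 0.5% DMSO, in duplicate. BCL2L11 mRNA was quantified by TaqMan qRT-PCR, normalized to ACTB, GAPDH and POLR2A; induction or repression fitted versus DMSO.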

Read-out in assay [3]: Apoptosis regulator Bcl-2 (Homo sapiens) (UniProt P10415)
As to the kind of experiment: LTEA_HepaRG_BCL2: Life Technologies and Expression Analysis (LTEA) Assay for Bcl-2 gene using HepaRG (AID 2283475). In short, it runs like this:
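qRT-PCR of BCL2 transcript, normalized to three housekeeping genes (ACTB, GAPDH, POLR2A), after 48 h chemical exposure of HepaRG cells; concentrations top 100 uM with half-log dilutions, 0.5% DMSO vehicle, duplicates; changes up or down fitted relative to vehicle.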

Read-out in assay [4]: Bcl-2 (BID) gene, BID (gene 637)
As to the kind of experiment: LTEA_HepaRG_BID: Life Technologies and Expression Analysis (LTEA) Assay for Bcl-2 (BID) gene using HepaRG (AID 2283476). In short, it runs like this: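 Duplicate 48 h treatments of HepaRG cells in serum-free induction medium spanned 100 uM downward in half-log steps, 0.5% DMSO. Transcript change quantified by qRT-PCR against three housekeeping genes, fitted up or down versus DMSO.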

Read-out in assay [5]: Cytochrome P450 (CYP24A1), CYP24A1 (gene 1591)
As to the kind of experiment: LTEA_HepaRG_CYP24A1: Life Technologies and Expression Analysis (LTEA) Assay for Cytochrome P450 (CYP24A1) using HepaRG (AID 2283478). In short, it runs like this: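 HepaRG cells plated 48 h, then exposed in duplicate in serum-free induction medium for 48 h to 8-point half-log series from 100 uM in 0.5% DMSO. CYP24A1 mRNA by Fluidigm qRT-PCR, normalized to ACTB, GAPDH, POLR2A; bidirectional fit versus DMSO.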

Read-out in assay [6]: cysteine-aspartic acid protease (CASP8), CASP8 (gene 841)
As to the kind of experiment: LTEA_HepaRG_CASP8: Life Technologies and Expression Analysis (LTEA) Assay for cysteine-aspartic acid protease (CASP8) using HepaRG (AID 2283480). In short, it runs like this: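 qRT-PCR readout of CASP8 mRNA, normalized to three housekeeping genes, after 48 h chemical exposure of HepaRG cells; 8-point half-log series, top 100 uM, 0.5% DMSO vehicle. Bidirectional curve fitting against DMSO baseline.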

Read-out in assay [7]: Cytochrome P450 (CYP2B6), CYP2B6 (gene 1555)
As to the kind of experiment: LTEA_HepaRG_CYP2B6: Life Technologies and Expression Analysis (LTEA) Assay for Cytochrome P450 (CYP2B6) using HepaRG (AID 2283481). In short, it runs like this: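 Differentiated human HepaRG cells in serum-free induction medium, dosed in duplicate for 48 h over 8 half-log concentrations topping at 100 uM (0.5% DMSO). CYP2B6 mRNA measured by TaqMan qRT-PCR, normalized to ACTB, GAPDH, POLR2A; bidirectional fit versus DMSO.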

Read-out in assay [8]: Cytochrome P450 2C19 (Homo sapiens) (UniProt P33261)
As to the kind of experiment: LTEA_HepaRG_CYP2C19: Life Technologies and Expression Analysis (LTEA) Assay for CYP2C19 using HepaRG (AID 2283482). In short, it runs like this: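 Differentiated HepaRG cells in serum-free induction medium exposed 48 h in duplicate, 8 concentrations from 100 uM by half-log steps in 0.5% DMSO. CYP2C19 mRNA measured by TaqMan qRT-PCR, normalized to ACTB, GAPDH, POLR2A. Bidirectional fit versus DMSO.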

Read-out in a further assay: CYP2C8 (gene 1558)
Briefly: LTEA_HepaRG_CYP2C8: Life Technologies and Expression Analysis (LTEA) Assay for CYP2C8 using HepaRG (AID 2283483). In short, it runs like this: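 HepaRG (human liver line), 48 h chemical exposure, 8-pt half-log series from 100 uM, 0.5% DMSO vehicle. Readout: CYP2C8 transcript by qRT-PCR, housekeeping-normalized. Bidirectional fit vs DMSO baseline.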

Read-out in a further assay: CYP2C9 (gene 1559)
Briefly: LTEA_HepaRG_CYP2C9: Life Technologies and Expression Analysis (LTEA) Assay for CYP2C9 using HepaRG (AID 2283484). In short, it runs like this:
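HepaRG, 48 h dosing, 8-pt half-log series, top 100 uM, 0.5% DMSO vehicle. Read-out: CYP2C9 transcript by TaqMan qRT-PCR, housekeeping-normalized (ACTB/GAPDH/POLR2A). Gain or loss fitted vs DMSO baseline.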

Read-out in a further assay: CYP2E1 (gene 1571)
Briefly: LTEA_HepaRG_CYP2E1: Life Technologies and Expression Analysis (LTEA) Assay for CYP2E1 using HepaRG (AID 2283485). In short, it runs like this:
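CYP2E1 transcript measured by Fluidigm qRT-PCR against three housekeeping genes in human HepaRG cells treated 48 h (top 100 uM, half-log steps, 0.5% DMSO vehicle). Gain or loss fitted relative to DMSO baseline.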

Read-out in a further assay: CYP4A11 (gene 1579)
Briefly: LTEA_HepaRG_CYP4A11: Life Technologies and Expression Analysis (LTEA) Assay for CYP4A11 using HepaRG (AID 2283486). In short, it runs like this:
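Differentiated HepaRG cells, 48 h after plating, exposed in duplicate for 48 h to 8 half-log concentrations up to 100 uM in 0.5% DMSO in serum-free induction medium. CYP4A11 mRNA measured by TaqMan qRT-PCR, normalized to ACTB, GAPDH and POLR2A.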

Read-out in assay [9]: Cytochrome P450 3A4 (Homo sapiens) (UniProt P08684)
As to the kind of experiment: LTEA_HepaRG_CYP3A4: Life Technologies and Expression Analysis (LTEA) Assay for CYP3A4 using HepaRG (AID 2283487). In short, it runs like this: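 HepaRG, 48 h exposure, 8-pt CRC from 100 uM (half-log), 0.5% DMSO, duplicates; serum-free induction medium. Readout: CYP3A4 mRNA, qRT-PCR, ACTB/GAPDH/POLR2A normalization. Bidirectional fit vs DMSO.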

Read-out in assay [10]: DNA damage-inducible transcript 3 (DDIT3), DDIT3 (gene 1649)
As to the kind of experiment: LTEA_HepaRG_DDIT3: Life Technologies and Expression Analysis (LTEA) Assay for DNA damage-inducible transcript 3 (DDIT3) using HepaRG (AID 2283488). In short, it runs like this:
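DDIT3 transcript was quantified by qRT-PCR with ACTB/GAPDH/POLR2A normalization after 48 h chemical treatment of differentiated HepaRG cells in 0.5% DMSO. Dosing was eight-point, half-log, top 100 uM, duplicate wells. Curves fitted bidirectionally versus DMSO.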

Read-out in assay [11]: Pro-epidermal growth factor (Homo sapiens) (UniProt P01133)
Briefly: LTEA_HepaRG_EGF: Life Technologies and Expression Analysis (LTEA) Assay for Epidermal growth factor (EGF) using HepaRG (AID 2283489). In short, it runs like this: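 HepaRG cells (~100,000/well, 48 h pre-culture) exposed in duplicate for 48 h in serum-free induction medium to 8 half-log concentrations up to 100 uM in 0.5% DMSO. EGF mRNA by qRT-PCR, normalized to ACTB/GAPDH/POLR2A; bidirectional fit versus DMSO.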

Read-out in assay [12]: Cytochrome P450 (CYP1A2), CYP1A2 (gene 1544)
As to the kind of experiment: LTEA_HepaRG_CYP1A2: Life Technologies and Expression Analysis (LTEA) Assay for Cytochrome P450 (CYP1A2) using HepaRG (AID 2283479). In short, it runs like this:
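Differentiated human HepaRG cells in serum-free induction medium exposed 48 hours in duplicate to 8 half-log concentrations from 100 uM, 0.5% DMSO. CYP1A2 mRNA quantified by qRT-PCR, normalized to ACTB, GAPDH and POLR2A; bidirectional fitting versus DMSO.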

Read-out in assay [13]: Apolipoprotein A-V (APOA5) gene, APOA5 (gene 116519)
As to the kind of experiment: LTEA_HepaRG_APOA5: Life Technologies and Expression Analysis (LTEA) Assay for Apolipoprotein A-V (APOA5) gene using HepaRG (AID 2283474). In short, it runs like this: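 Differentiated HepaRG cells in serum-free induction medium, exposed 48 h in duplicate to eight half-log concentrations topping at 100 uM (0.5% DMSO). APOA5 mRNA by Fluidigm TaqMan qRT-PCR, normalized to ACTB, GAPDH and POLR2A; bidirectional fit versus DMSO.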

Cytochrome P450 3A4 (Homo sapiens), sequence (P08684 whole entry, looked up): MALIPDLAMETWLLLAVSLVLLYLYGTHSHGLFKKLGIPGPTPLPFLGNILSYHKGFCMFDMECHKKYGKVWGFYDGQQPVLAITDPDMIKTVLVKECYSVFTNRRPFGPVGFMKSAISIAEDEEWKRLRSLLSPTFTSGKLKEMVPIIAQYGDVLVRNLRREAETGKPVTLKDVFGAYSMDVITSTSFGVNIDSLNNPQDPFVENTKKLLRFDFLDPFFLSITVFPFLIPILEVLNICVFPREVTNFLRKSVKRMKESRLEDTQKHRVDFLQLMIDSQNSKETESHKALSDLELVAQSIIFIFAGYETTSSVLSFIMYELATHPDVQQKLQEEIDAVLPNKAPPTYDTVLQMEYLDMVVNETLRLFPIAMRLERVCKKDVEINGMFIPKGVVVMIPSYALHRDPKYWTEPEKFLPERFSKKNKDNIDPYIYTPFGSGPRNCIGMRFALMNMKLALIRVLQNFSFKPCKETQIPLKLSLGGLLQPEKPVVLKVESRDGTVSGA
Cytochrome P450 2C19 (Homo sapiens), sequence (P33261 whole entry, looked up): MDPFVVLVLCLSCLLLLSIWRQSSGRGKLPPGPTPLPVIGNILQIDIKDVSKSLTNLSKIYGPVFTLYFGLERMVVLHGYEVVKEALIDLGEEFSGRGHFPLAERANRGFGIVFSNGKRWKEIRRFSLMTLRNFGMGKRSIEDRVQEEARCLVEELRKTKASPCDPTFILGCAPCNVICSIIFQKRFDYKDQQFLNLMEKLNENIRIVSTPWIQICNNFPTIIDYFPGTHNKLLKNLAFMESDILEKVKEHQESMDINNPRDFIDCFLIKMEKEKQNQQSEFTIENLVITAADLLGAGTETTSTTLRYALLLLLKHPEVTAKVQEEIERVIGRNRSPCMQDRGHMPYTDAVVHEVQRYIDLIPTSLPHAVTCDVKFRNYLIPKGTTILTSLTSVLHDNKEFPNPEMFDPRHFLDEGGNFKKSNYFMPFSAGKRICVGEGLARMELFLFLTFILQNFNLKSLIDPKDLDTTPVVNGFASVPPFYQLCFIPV
Apoptosis regulator Bcl-2 (Homo sapiens), sequence (P10415 whole entry, looked up): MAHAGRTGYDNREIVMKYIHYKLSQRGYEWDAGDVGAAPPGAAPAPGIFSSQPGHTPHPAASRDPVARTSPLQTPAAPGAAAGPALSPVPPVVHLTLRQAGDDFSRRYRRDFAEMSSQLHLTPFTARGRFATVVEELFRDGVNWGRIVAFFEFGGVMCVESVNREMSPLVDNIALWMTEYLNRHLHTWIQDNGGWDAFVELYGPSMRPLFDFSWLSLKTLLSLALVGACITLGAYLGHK

As to `O=C1c2ccccc2C(=O)N1SC(Cl)(Cl)Cl`, the molecule was classed as inactive (in assay [1]; in [2]; with BCL2L11 (gene 10018); in [3]; in [4]; in [5]). Besides, the molecule was classed as inactive (in assay [6]; in assay [7]; in [8]; with CYP2C8 (gene 1558); with CYP2C9 (gene 1559); with CYP2E1 (gene 1571)). In addition, the molecule was classed as inactive (with CYP4A11 (gene 1579); in assay [9]; in assay [10]; in assay [11]).

Broadly, the AC50 is the concentration giving half of the maximal activity seen. `O=S(=O)(O)C(F)(F)C(F)(F)C(F)(F)C(F)(F)C(F)(F)C(F)(F)C(F)(F)C(F)(F)F`: the AC50 is 12.8 µM (active) in [1]; 77.9 µM (active) and 80.1 µM (active) and 75.8 µM (active) in [2]; 0.00316 µM (active) in assay [5]; 84.5 µM (active) and 10.3 µM (active) and 48 µM (active) in [12]; 34.5 µM (active) in assay [6]; 88.9 µM (active) [middle of 4 runs] in [7]. Further, the concentration at half-maximal activity (AC50) was 89.3 µM (active) and 12.1 µM (active) and 11 µM (active) in assay [8]; 88.2 µM (active) and 12.1 µM (active) and 87.9 µM (active) with CYP2C8 (gene 1558); 80.2 µM (active) and 88.7 µM (active) with CYP2C9 (gene 1559); 61.1 µM (active) [middle of 4 runs] with CYP2E1 (gene 1571); 60.1 µM (active) [middle of 4 runs] in [10]. For the same molecule, the outcome (in assay [1]; in assay [2]; in the assay with BCL2L11 (gene 10018); in [4]; in assay [5]; in [6]) was inactive. Moreover, the outcome (in [8]; with CYP2C9 (gene 1559); in assay [9]; in [11]) was inactive.

Take `O=C(Nc1ccccc1)Nc1cnns1`: the outcome (in assay [1]; in the assay with BCL2L11 (gene 10018); in [13]; in assay [3]; in assay [4]; in [5]) was inactive. Moreover, the result in [6], in assay [7], in assay [9] and in assay [11] was inactive. For the same molecule, the AC50 is 76.2 µM (active) in assay [2]; 89.1 µM (active) in assay [8]; 88.7 µM (active) with CYP2C8 (gene 1558); 84 µM (active) with CYP2C9 (gene 1559); 70.3 µM (active) with CYP2E1 (gene 1571); 72.9 µM (active) in the assay with CYP4A11 (gene 1579). In addition, the AC50 in assay [10] is 79.2 µM (active).
